According to PubChem BioAssay (Tox21):
A number with no mark means an inactive call. Records with an inconclusive call do not appear. A call without a number means that no potency is given here. The source made the active and inactive calls. Unless noted, calls follow the shape of the full dose curve.

Tests used:
[1] = Nuclear factor erythroid 2-related factor 2/antioxidant responsive element (Nrf2/ARE) small molecule agonists: qHTS cell viability counter screen in human keratinocytes (AID 1919968; active = well fitted curve in the direction sought with a large enough effect in the repeat runs; an effect the other way counts as inactive or inconclusive; also: nearly all actives have a fitted effect of over 55% in size; also: potency is read from the fitted curve at half-maximal effect)
How it was run: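 Measured as CellTiter-Fluor fluorescence, this readout tracks cytotoxicity in the same wells as the ARE-luciferase screen. HaCaT reporter cells (1,500/well) received compounds after a 5 h pre-incubation and were exposed for 23 h.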

[2] = Nuclear factor erythroid 2-related factor 2/antioxidant responsive element (Nrf2/ARE) small molecule agonists: luciferase reporter gene qHTS assay in human keratinocytes (AID 1919969); also: nearly all actives have a fitted effect of over 35% in size; also: potency is read from the fitted curve at half-maximal effect
[3] = target: Gonadotropin-releasing hormone receptor (Homo sapiens) (UniProt P30968); experiment: Human gonadotropin-releasing hormone receptor (GnRHR) small molecule agonists, calcium flux assay in GnRHR-HEK293 cells (AID 1920063); also: nearly all actives have a fitted effect of over 35% in size
How it was run: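 Fluorescence kinetics (480 nm excitation, 540 nm emission; 3 min, 1 s steps) report calcium mobilisation in human GnRHR-HEK293 cells in agonist mode. Dye incubation: 1 h, 37 C.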

[4] = target: KiSS-1 receptor (Homo sapiens) (UniProt Q969F8); experiment: Human kisspeptin (KISS1R) small molecule agonists, calcium flux assay in KISS1R-HEK293 cells (AID 1920064; active = well fitted curve in the direction sought with a large enough effect in the repeat runs; an effect the other way counts as inactive or inconclusive)
How it was run: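 Measures KISS1R agonism through calcium-sensitive dye fluorescence in stably transfected HEK293 cells, read for 3 min after pin-tool compound delivery; 15-point titrations in triplicate.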

[5] = G protein-coupled receptor (GPCR) small molecule agonists, calcium flux assay: HEK293 wild type cell line counter screen (AID 1920065)
How it was run: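 Readout: fluorescence at 480 nm excitation/540 nm emission, sampled at 1 s intervals for 3 min. Cells had been cultured 18 h, then dye-loaded 1 h at 37 C before compound or ATP addition.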

[6] = p53 small molecule agonists, cell-based qHTS assay with human liver microsomes (AID 1963577);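 also: p53 response element beta-lactamase reporter cells with liver microsomes plus NADPH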
How it was run: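 With metabolic activation: human liver microsomes (0.5 mg/mL final) plus NADPH (0.5 mg/mL final) added alongside compounds to p53RE-bla cells; 16 h 37 C exposure; beta-lactamase read by LiveBLAzer fluorescence.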

[7] = p53 small molecule agonists, cell-based qHTS assay with rat liver microsomes (AID 1963578)
How it was run: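 Metabolic activation by rat liver microsomes and NADPH, each 0.5 mg/mL final, added right after compounds to p53RE-bla reporter cells (4,000/well, plated 5 h earlier). 16 h at 37 C, then LiveBLAzer substrate for 2 h at room temperature in the dark; fluorescence read-out.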

[8] = p53 small molecule agonists, cell-based qHTS assay with human liver microsomes: qHTS cell viability counter screen (AID 1963579); also: nearly all actives have a fitted effect of over 45% in size
How it was run: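 Metabolic activation used human liver microsomes and NADPH, both 0.5 mg/mL final, over 16 hours at 37 C on p53RE-bla cells (4,000/well). Cytotoxicity measured by CellTiter-Glo luminescence, 30 min at room temperature.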

[9] = p53 small molecule agonists, cell-based qHTS assay with rat liver microsomes: qHTS cell viability counter screen (AID 1963580); also: nearly all actives have a fitted effect of over 45% in size; also: potency is read from the fitted curve at half-maximal effect
How it was run: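 p53RE-bla HCT-116 cells (4,000/well) rested 5 h at 37 C, then given Tox21 compounds in DMSO with rat liver microsomes (0.5 mg/mL final) plus NADPH (0.5 mg/mL final) for 16 h at 37 C. Viability read by CellTiter-Glo luminescence after 30 min at room temperature.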

[10] = target: 5-hydroxytryptamine receptor 2A (Homo sapiens) (UniProt P28223); experiment: 5-hydroxytryptamine receptor 2A (HTR2A) small molecule antagonists, cell-based qHTS assay (AID 1963586); also: nearly all actives have a fitted effect of over 45% in size
How it was run: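 Antagonist-mode intracellular calcium assay: DOI (4 nM) added after 5 min compound pre-incubation at room temperature to dye-loaded HTR2A-CHO cells. Fluorescence followed for 3 min, sampled every second.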

[11] = target: 5-hydroxytryptamine receptor 2A (Homo sapiens) (UniProt P28223); experiment: 5-hydroxytryptamine receptor 2A (HTR2A) small molecule agonists, cell-based qHTS assay (AID 1963587); also: nearly all actives have a fitted effect of over 30% in size
How it was run: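 HTR2A-CHO cells, plated 18 h at 37 C/5% CO2, dye-loaded 1 h at 37 C; compounds in DMSO added by pin tool (agonist mode). Intracellular calcium flux read as kinetic fluorescence on FDSS over 2 min at 1 s intervals.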

[12] = target: Muscarinic acetylcholine receptor M1 (Homo sapiens) (UniProt P11229); experiment: Cholinergic receptor muscarinic 1 (CHRM1) small molecule antagonists, cell-based qHTS assay (AID 1963588); also: nearly all actives have a fitted effect of over 40% in size
How it was run: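 CHRM1-CHO calcium-flux assay, antagonist mode. Cells were seeded 18 h, dye-loaded 1 h at 37 C and given compound for 5 min at RT, then acetylcholine was added at 50nM. FDSS fluorescence was read 3 min; 15 concentrations, three runs.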

[13] = target: Muscarinic acetylcholine receptor M1 (Homo sapiens) (UniProt P11229); experiment: Cholinergic receptor muscarinic 1 (CHRM1) small molecule agonists, cell-based qHTS assay (AID 1963589); also: nearly all actives have a fitted effect of over 35% in size
How it was run: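 Each compound was tested at 15 concentrations across three independent runs on dye-loaded CHO cells stably expressing human CHRM1, reading intracellular calcium fluorescence kinetically at 1 sec intervals.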

[14] = cAMP Responsive Elements (CRE) small molecule agonists, cell-based qHTS assay (AID 1963590)
How it was run: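 Cell line: CRE-bla HEK 293T; medium DMEM/10% dialyzed FBS/0.1 mM NEAA/1 mM pyruvate/25 mM HEPES; 3 h compound exposure; beta-lactamase FRET readout after 2 h substrate loading at RT.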

[15] = cAMP Responsive Elements (CRE) small molecule antagonists, cell-based qHTS assay (AID 1963591; active = well fitted inhibition curve with a large enough effect in the signal ratio in the repeat runs, not every such curve was filed as active; the % refers to the signal ratio)
How it was run: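 Inhibition of NKH477-driven (0.25 uM final) CRE-beta-lactamase signal in HEK293T cells, 3 h compound exposure at 37 °C, detected by FRET substrate fluorescence.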

[16] = target: Beta-2 adrenergic receptor (Homo sapiens) (UniProt P07550); experiment: Adrenergic beta2 receptor (ADRB2) small molecule antagonists, cell-based qHTS assay (AID 1963592); also: series mostly up to about 92 µM; nearly all actives have a fitted effect of over 50% in size
How it was run: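 Cells (CHO, stable ADRB2 overexpression) incubated 18-20hr at 37C; compounds added from DMSO; agonist mix (1nM isoproterenol, 100uM IBMX, 25uM Ro-20-1724) added; 0.5hr RT; d2-cAMP and anti-cAMP-cryptate added; 1hr RT; 665/615 nm read.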

[17] = target: D(2) dopamine receptor (Homo sapiens) (UniProt P14416); experiment: Dopamine D2 receptor (DRD2) small molecule agonists, cell-based qHTS assay (AID 1963594); also: nearly all actives have a fitted effect of over 35% in size
How it was run: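 HEK293 cells stably expressing DRD2 were cultured 24 h at 37 C, then given Ro20-1724 (0.1 mM final) and compounds for 10 min at room temperature. NKH477 (200nM) was then added for 30 min. cAMP was read by HTRF.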

[18] = target: D(2) dopamine receptor (Homo sapiens) (UniProt P14416); experiment: Dopamine D2 receptor (DRD2) small molecule antagonists, cell-based qHTS assay (AID 1963595; active = well fitted inhibition curve with a large enough effect in the signal ratio in the repeat runs, with a control signal flat; the % refers to the signal ratio)
How it was run: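 DRD2-HEK293; 0.1 mM Ro20-1724; cpd 10 min RT; NKH477 200 nM + quinpirole 12 nM, 30 min RT; HTRF cAMP (cAMP-d2/anti-cAMP cryptate), 665/620 nm ratio after 1 h.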

[19] = p53 small molecule agonists, cell-based qHTS assay: qHTS cell viability counter screen (AID 1963581); also: nearly all actives have a fitted effect of over 45% in size
How it was run: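 In the same plates used for the p53 bla reporter, HCT-116 cells given compounds for 16 h at 37 C received CellTiter-Glo; luminescence was recorded 30 min later at room temperature.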

[20] = target: Beta-2 adrenergic receptor (Homo sapiens) (UniProt P07550); experiment: Adrenergic beta2 receptor (ADRB2) small molecule agonists, cell-based qHTS assay (AID 1963593);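 also: CHO cells stably overexpressing human ADRB2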
How it was run: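 CHO cells stably over-expressing ADRB2 were plated overnight at 37C, then dosed with compounds plus a stimulation mix containing 100uM IBMX and 25uM Ro-20-1724 for 0.5hr at room temperature. cAMP was measured by HTRF competition, 1hr.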

Chain of Beta-2 adrenergic receptor (Homo sapiens) (P07550 whole entry, looked up): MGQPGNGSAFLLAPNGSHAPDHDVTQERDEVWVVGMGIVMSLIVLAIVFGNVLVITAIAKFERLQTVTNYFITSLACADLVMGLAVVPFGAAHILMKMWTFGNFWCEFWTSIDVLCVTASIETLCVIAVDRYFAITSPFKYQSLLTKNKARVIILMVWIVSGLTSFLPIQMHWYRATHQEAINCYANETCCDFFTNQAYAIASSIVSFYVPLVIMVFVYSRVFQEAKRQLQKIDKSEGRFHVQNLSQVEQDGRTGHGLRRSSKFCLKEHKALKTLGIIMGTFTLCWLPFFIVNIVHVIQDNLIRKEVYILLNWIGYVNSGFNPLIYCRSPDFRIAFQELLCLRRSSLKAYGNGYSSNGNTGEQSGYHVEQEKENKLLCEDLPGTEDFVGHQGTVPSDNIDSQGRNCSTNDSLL
Chain of 5-hydroxytryptamine receptor 2A (Homo sapiens) (P28223 whole entry, looked up): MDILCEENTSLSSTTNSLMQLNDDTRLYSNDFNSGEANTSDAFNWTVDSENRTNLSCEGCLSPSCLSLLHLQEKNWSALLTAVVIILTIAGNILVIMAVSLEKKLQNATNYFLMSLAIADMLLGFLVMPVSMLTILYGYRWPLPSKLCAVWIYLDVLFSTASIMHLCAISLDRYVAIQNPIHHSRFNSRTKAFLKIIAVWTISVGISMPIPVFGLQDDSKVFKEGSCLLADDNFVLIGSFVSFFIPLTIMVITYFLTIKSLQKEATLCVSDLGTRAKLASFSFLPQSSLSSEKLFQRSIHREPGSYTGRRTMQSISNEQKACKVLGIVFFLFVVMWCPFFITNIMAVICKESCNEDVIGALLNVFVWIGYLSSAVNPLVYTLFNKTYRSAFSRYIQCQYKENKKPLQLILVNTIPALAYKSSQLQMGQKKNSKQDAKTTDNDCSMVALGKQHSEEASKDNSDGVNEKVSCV
Chain of D(2) dopamine receptor (Homo sapiens) (P14416 whole entry, looked up): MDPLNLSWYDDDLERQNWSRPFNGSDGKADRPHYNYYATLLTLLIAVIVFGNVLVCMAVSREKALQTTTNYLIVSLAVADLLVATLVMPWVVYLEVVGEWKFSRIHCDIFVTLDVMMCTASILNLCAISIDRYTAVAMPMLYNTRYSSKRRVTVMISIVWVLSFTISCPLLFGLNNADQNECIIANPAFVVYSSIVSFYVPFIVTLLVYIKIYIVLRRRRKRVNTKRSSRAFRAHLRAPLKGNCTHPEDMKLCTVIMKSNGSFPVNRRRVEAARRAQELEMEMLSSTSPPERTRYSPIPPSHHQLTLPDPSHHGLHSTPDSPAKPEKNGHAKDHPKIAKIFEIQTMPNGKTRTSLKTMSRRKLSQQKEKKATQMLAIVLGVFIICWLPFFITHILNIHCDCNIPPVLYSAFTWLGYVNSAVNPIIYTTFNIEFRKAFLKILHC
Chain of KiSS-1 receptor (Homo sapiens) (Q969F8 whole entry, looked up): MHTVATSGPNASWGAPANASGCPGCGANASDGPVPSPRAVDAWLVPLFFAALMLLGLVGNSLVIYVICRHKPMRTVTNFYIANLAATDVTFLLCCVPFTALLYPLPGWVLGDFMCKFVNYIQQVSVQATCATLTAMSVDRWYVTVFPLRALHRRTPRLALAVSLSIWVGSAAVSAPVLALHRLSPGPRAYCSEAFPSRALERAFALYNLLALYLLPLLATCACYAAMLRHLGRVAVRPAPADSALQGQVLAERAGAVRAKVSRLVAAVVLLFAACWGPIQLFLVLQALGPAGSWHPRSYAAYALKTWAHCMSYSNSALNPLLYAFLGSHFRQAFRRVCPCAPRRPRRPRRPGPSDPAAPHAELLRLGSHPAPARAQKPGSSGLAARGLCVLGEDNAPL
Chain of Gonadotropin-releasing hormone receptor (Homo sapiens) (P30968 whole entry, looked up): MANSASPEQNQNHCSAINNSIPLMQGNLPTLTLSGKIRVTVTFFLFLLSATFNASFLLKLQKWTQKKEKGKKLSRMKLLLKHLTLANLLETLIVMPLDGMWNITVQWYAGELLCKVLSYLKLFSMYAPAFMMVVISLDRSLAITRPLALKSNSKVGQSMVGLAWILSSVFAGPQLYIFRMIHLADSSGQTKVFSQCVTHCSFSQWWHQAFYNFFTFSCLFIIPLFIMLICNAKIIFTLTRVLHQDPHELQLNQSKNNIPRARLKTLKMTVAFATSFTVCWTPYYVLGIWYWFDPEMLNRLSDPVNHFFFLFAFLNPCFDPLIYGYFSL
Chain of Muscarinic acetylcholine receptor M1 (Homo sapiens) (P11229 whole entry, looked up): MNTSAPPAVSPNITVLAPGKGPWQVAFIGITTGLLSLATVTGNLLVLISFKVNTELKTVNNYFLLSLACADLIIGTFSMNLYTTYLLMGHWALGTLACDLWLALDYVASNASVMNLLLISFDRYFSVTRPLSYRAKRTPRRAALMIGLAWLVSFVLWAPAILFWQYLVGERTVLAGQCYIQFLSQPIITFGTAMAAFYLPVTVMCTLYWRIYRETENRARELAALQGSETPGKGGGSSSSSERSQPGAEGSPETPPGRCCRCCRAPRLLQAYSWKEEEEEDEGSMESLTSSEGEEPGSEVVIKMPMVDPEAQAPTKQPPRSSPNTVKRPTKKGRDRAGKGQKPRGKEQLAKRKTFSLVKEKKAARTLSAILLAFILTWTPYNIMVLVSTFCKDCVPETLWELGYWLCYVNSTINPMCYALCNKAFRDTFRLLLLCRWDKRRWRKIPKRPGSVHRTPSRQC

FC(F)(F)C(F)(F)C(F)(F)C(F)(F)C(F)(F)C(F)(F)C(F)(F)C(F)(F)C(F)(F)C(F)(F)F
activity change, negative = cytotoxicity [1]: 2.36% [at 8.39 µM] | activity, positive = activation [2]: -2.47% [at 8.39 µM] | activity change [3]: 0.129% [at 5.22 µM, active compounds read high] | activation [4]: -3.4% [at 6.97 µM] | activation [5]: -1.63% [at 5.23 µM] | activation [6]: 0.0412% [at 5.99 µM] | activation [7]: -3.19% [at 5.99 µM] | activity change, negative = cytotoxicity [8]: 2.89% [at 5.99 µM] | activity change, negative = cytotoxicity [9]: -0.558% [at 5.99 µM] | activity, negative = inhibition [10]: -16.5% [at 5.62 µM] | activation [11]: 9.84% [at 7.02 µM] | activity, negative = inhibition [12]: 8.35% [at 5.58 µM] | activation [13]: -0.0294% [at 6.97 µM] | activation [14]: -1.41% [at 8.39 µM] | activity change, negative = inhibition [15]: -8.96% [at 8.39 µM] | activity change, negative = inhibition [16]: 4.67% [at 8.39 µM] | activation [17]: -0.702% [at 8.39 µM] | activity change, negative = inhibition [18]: 10.1% [at 8.38 µM]

C1COC(NC(C2CC2)C2CC2)=N1
Potency [1]: inactive | Potency [2]: inactive | Potency [3]: inactive | outcome [4]: inactive | outcome [5]: inactive | Potency [6]: inactive | Potency [7]: inactive | Potency [8]: inactive | Potency [9]: inactive | Potency [19]: inactive | Potency [11]: inactive | Potency [13]: inactive | Potency [14]: inactive | Potency [16]: inactive | Potency [20]: inactive | Potency [17]: inactive | Potency [18]: inactive

CCCC(=O)C(CC)Sc1ccoc1C (stereo not drawn)
Potency [1]: inactive | Potency [2]: inactive | Potency [3]: inactive | outcome [4]: inactive | outcome [5]: inactive | Potency [6]: inactive | Potency [7]: inactive | Potency [8]: inactive | Potency [9]: inactive | Potency [10]: inactive | Potency [11]: inactive | Potency [12]: inactive | Potency [13]: inactive | Potency [14]: inactive | Potency [15]: inactive | Potency [16]: inactive | Potency [17]: inactive | Potency [18]: inactive

CN(C)CCOCCN(C)CCO
Potency [1]: inactive | Potency [2]: inactive | Potency [3]: inactive | outcome [4]: inactive | outcome [5]: inactive | Potency [6]: inactive | Potency [7]: inactive | Potency [8]: inactive | Potency [9]: inactive | Potency [10]: inactive | Potency [11]: inactive | Potency [12]: inactive | Potency [13]: inactive | Potency [14]: inactive | Potency [15]: inactive | Potency [16]: inactive | Potency [17]: inactive | Potency [18]: inactive

CCCCCCCC/C=C\CCCCCCCC(=O)OC
Potency [1]: inactive | Potency [2]: inactive | Potency [3]: inactive | outcome [4]: inactive | outcome [5]: inactive | Potency [6]: inactive | Potency [7]: inactive | Potency [8]: inactive | Potency [9]: inactive | Potency [19]: inactive | Potency [11]: inactive | Potency [13]: inactive | Potency [14]: inactive | Potency [16]: inactive | Potency [20]: inactive | Potency [17]: inactive | Potency [18]: inactive

c1cc(N(CC2CO2)CC2CO2)ccc1Cc1ccc(N(CC2CO2)CC2CO2)cc1 (stereo not drawn)
Potency [1]: 43.3 µM (active) | Potency [2]: 21.7 µM (active) | Potency [3]: inactive | outcome [4]: inactive | outcome [5]: inactive | Potency [6]: inactive | Potency [7]: inactive | Potency [8]: inactive | Potency [9]: inactive | Potency [19]: inactive | Potency [11]: inactive | Potency [13]: inactive | Potency [16]: inactive | Potency [17]: inactive | Potency [18]: inactive

CCCCCCCCCCCCCCCCCC#N
Potency [1]: inactive | Potency [2]: inactive | Potency [3]: inactive | outcome [4]: inactive | outcome [5]: inactive | Potency [6]: inactive | Potency [7]: inactive | Potency [8]: inactive | Potency [9]: 1.65 µM (active) | Potency [10]: inactive | Potency [11]: inactive | Potency [12]: inactive | Potency [13]: inactive | Potency [14]: inactive | Potency [15]: inactive | Potency [16]: inactive | Potency [17]: inactive

CC(C)CCCC(=O)O
Potency [1]: inactive | Potency [2]: inactive | Potency [3]: inactive | outcome [4]: inactive | outcome [5]: inactive | Potency [6]: inactive | Potency [7]: inactive | Potency [8]: inactive | Potency [9]: inactive | Potency [10]: inactive | Potency [11]: inactive | Potency [12]: inactive | Potency [13]: inactive | Potency [14]: inactive | Potency [15]: inactive | Potency [16]: inactive | Potency [17]: inactive | Potency [18]: inactive
